Screening data as filed in PubChem.
CHX counter: counter-screen for Shiga toxin inhibitors: cycloheximide protein synthesis inhibition; cell reporter, cycloheximide protein synthesis inhibition counterscreen; max response, %; 300,000 tested, 12% active; AID 2314; in the data active = max response mostly above about 13%, no sharp cut-off; inactive = mostly below about 14%; also: read at 38.3 µM for the half of the compounds with a filed dose; 0% is about no effect
Pf growth 96h: P. falciparum growth inhibition at 96 hour, primary screen for plastid delayed-death inhibitors; P. falciparum luciferase reporter growth, 96 h; Potency, µM (titrated, usually from 28.7 µM), for the others: top-dose activity change, negative = inhibition, usual class: inhibitors; 320,000 tested, 6.9% active; also: potency is read from the fitted curve at half-maximal effect; % is scaled to controls: 0 for no effect and ±100 for the full control effect
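Erythrocytes infected with luciferase-expressing P. falciparum were dispensed at 2% hematocrit and 0.05% parasitemia (final), then incubated with compounds 96 hours at 37 C in 5% CO2. Luminescence after detection reagent addition reported growth.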
SARS PLP yeast: inhibitors of SARS-CoV papain-like protease in yeast | S. cerevisiae expressing SARS-CoV PLpro, growth rescue | Potency, µM (top dose mostly 32.9 µM), for inactives: at the highest dose activity, positive = growth rescue, hits mostly activators | 330,000 tested, 0.19% active; calls by dose curve; also: potency is read from the fitted curve at half-maximal effect; 0% is about no effect; nearly all actives have a fitted effect of over 55% in size
AMA1-RON2 inh: disrupts binding of P. falciparum AMA1 to RON2; AlphaScreen AMA1-biotinylated RON2 peptide binding; Potency, µM (highest dose often 58.2 µM), without a hit: at the top dose activity change, negative = inhibition, usual class: inhibitors; 360,000 tested, 0.2% active; AID 720542;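 also: potency is read from the fitted curve at half-maximal effect; 0% = vehicle wells and -100% = peptide control; nearly all actives have a fitted effect of over 45% in size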
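AMA1 (3D7) with his tag at 25 nM final met compounds first, then biotinylated RON2 peptide at 25 nM; detection used donor plus acceptor beads, 10 µg/mL apiece, read by AlphaScreen after 30 min at room temperature.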
Pf growth 48h: inhibits P. falciparum growth in the first generation, 48 h; AID 504832; 310,000 tested, 5.9% active; Potency, µM (titrated, usually from 28.7 µM), for inactives: at the highest dose activity change, negative = inhibition, actives largely listed as inhibitors; P. falciparum luciferase growth in erythrocytes, 48 h; also: potency is read from the fitted curve at half-maximal effect; % is scaled to controls: 0 for no effect and ±100 for the full control effect
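Luciferase-expressing parasites in RBCs, 2% Hct / 0.1% parasitemia final; RPMI 1640 + 0.5% Albumax; 37 C, 5% CO2, one generation; luminescence read-out, lower signal = inhibition.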
Shiga toxin inh: blocks Shiga toxin action in Vero cells; Vero cells, Shiga toxin protein synthesis inhibition reporter; inhibition, % at 38.7 µM; 290,000 tested, 9.2% active; in the data active = inhibition mostly above about 28%, no sharp cut-off; inactive = mostly below about 43%; also: 0% is about no effect
* hit, by the source's call; u = inconclusive; x = no result shown; [ ] = another dose, or the depositor's remark. An excerpt weighted towards active compounds, which were near 19% of everything screened. Unless noted, calls follow the shape of the dose curve; as a rule, active = well fitted curve in the direction sought with a large enough effect; inconclusive = small, poorly fitted or top-dose-only effect, or another doubt; inactive = no such curve, though single readings can be large; an effect the other way counts as inactive or inconclusive.

SMILES	CHX counter	Pf growth 96h	SARS PLP yeast	AMA1-RON2 inh	Pf growth 48h	Shiga toxin inh
O=C(Nc1ccccc1)N1CCCC(c2nc(-c3ccc(F)cc3)no2)C1 (configuration not stated)	14	u	-3%	3%	1%	42
CC1(O)CC(c2ccc(Cl)cc2)=NN1C(=O)c1ccc(Cl)cc1 (configuration not stated)	2	0%	-6%	91%	u	x
CCC(C(=O)NC1CCCCCC1)c1ccccc1 (configuration not stated)	x	x	x	-1%	x	x
COc1ccc(Nc2c(-c3ccco3)nc3ccc(C)cn23)cc1	31*	u	-6%	-6%	u	38
CCCS(=O)(=O)NC(=O)C1(C)CCN(C(=O)c2ccccc2C(F)(F)F)C1 (configuration not stated)	x	x	x	-1%	x	x
CCCn1c(SCC(=O)OCc2ccccc2)nc2c1c(=O)n(C)c(=O)n2C	1	-1%[5.75 µM]	-2%	10%	13%	-13
Clc1ccc(OCc2cn3cccnc3n2)c2ncccc12	35*	-33%	u	6%	54%	101*
CCC(C)c1ccc(NC(=S)NN2CCOCC2)cc1 (configuration not stated)	42*	u	u	-11%	79%	87*
Cn1cnc([N+](=O)[O-])c1N=C(N)N	-1	9%	8%	13%	4%	3
O=C1c2ccc(Br)cc2C(=O)N1c1ccc(Cl)cn1	-4	-4%	4%	-7%	u	-15
C/C(CC(=O)Nc1ccc(Cl)c(C(F)(F)F)c1)=N\NC(=O)c1cc2ccccc2cc1O	13*	u	1%	80%	u	-7
CCc1cc(=O)n2c([nH]c3ccccc32)c1C#N	44*	x	-23%	31%	0%	42*
CC1CC=CC2C1C(=O)N(Cc1ccccc1)C2c1ccc2ccccc2c1 (configuration not stated)	-6	x	x	x	x	16
O=C(NCC(=O)N1CCCC1)c1ccc(Cl)cc1	16*	-13%	-8%	6%	12%	27*
CCCC(=O)Nc1cccc(-c2nc3ccccc3c(=O)o2)c1	-1	7%	-1%	4%	19%	-18
COCCCC1CCN(Cc2nc(Cc3ccccc3Cl)no2)CC1	-2	u	-1%	-2%	-3%	-10
COCC(C)OC(=O)c1c(N)n(CC(C)C)c2nc3ccccc3nc12 (configuration not stated)	-5	x	6%	53%	12µM*	-31
COc1ccc(C(=O)CN2CCOCC2)cc1F	2	0.66µM*	-5%	20%	34%	7
O=C(Nc1ccc2c(c1)C(=O)N(C1CCCCC1)C2=O)C1CCCO1 (configuration not stated)	9.6*	2%	-27%	-9%	9%	17
CCCCNC(=O)Nc1nnc(-c2ccccc2)o1	29*	u	18%	106%	x	13
O=C(NCCOc1ccccc1)C1CCC(=O)N(CCCN2CCOCC2)C1 (configuration not stated)	x	x	x	8%	x	x
COc1ccc(-c2nc3cc(C)ccn3c2NCc2ccc3c(c2)OCO3)cc1	27*	20%	-2%	-18%	u	133*
C/C=C/C=C/[C@H]1Cc2cc(O)cc(O)c2O1	-5	3%	2%	x	9%	-3
COC(=O)c1ccc(C23CC4(C2)[C@H](CN(Cc2cccnc2)[C@@H]4c2ccccc2)C3c2ccc(C(F)(F)F)cc2)cc1 (some centres not stated)	-1	3.3µM*	-5%	1%	2.9µM*	1
CN1C(=O)C(O)(c2nnc(-c3ccccc3)o2)c2ccccc21 (configuration not stated)	19*	25%	-5%	10%	114%	46
NC(=O)c1ccc(SCC(=O)OCC(=O)N2CCN(C(=O)c3ccco3)CC2)c([N+](=O)[O-])c1	x	2%	0%	20%	2%	x
O=C(Nc1ccc2nn(-c3ccccc3)nc2c1)c1ccco1	47*	u	-36%	-9%	69%	72*
CC(=O)n1cc(N(C(=O)CCl)c2ccccc2)c2ccccc21	0	u	-3%	-3%	u	-20
C=CCn1c(=O)c(C(=O)Nc2ccccc2C)c(O)c2ccccc21	19*	u	-10%	12%	162%	20
Cc1ccc(NC(=O)c2c(-c3c(F)cccc3Cl)noc2C)cc1F	6	u	-6%	-5%	9.3µM*	52
